Common to all, as to assay: NCI-60 one-dose screen, 48 h (100 = growth as untreated, 0 = no growth, -100 = all killed)
What all share (conditions): 10 µM unless noted

Experiment [1] concerns SK-MEL-2 melanoma.
Experiment [2] has as its system EKVX NSCLC.
Experiment [3] concerns SN12C renal.
For experiment [4], the system named is UO-31 renal.
Experiment [5] has as its system TK-10 renal.
The subject of experiment [6] is ACHN renal.
For experiment [7], the system named is CAKI-1 renal.
Experiment [8] deals with A498 renal.
The test system of experiment [9] is CCRF-CEM leukemia.
Experiment [10] has as its system MOLT-4 leukemia.

Where “and” joins values, the source holds several entries; their conditions need not be identical. Equal values may be shown once. About 83,000 compounds went through this panel and 20% of them were active in at least one assay; those are over-represented in the sample as a whole.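 Step 1: grow cells in 96-well plates. Step 2: add test compound at a single concentration. Step 3: incubate 48 h. Step 4: record percent growth.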 Calls of active or inactive are those of the source. How the source made its calls: active means growth percent below 10; inactive means the rest.

The record followed here is PubChem BioAssay (NCI).

Take `Cc1cc2ccccc2c2cc3ccccc3cc12`: the growth in [1] is 92.6% (inactive); in experiment [2], 82.7% (inactive); in experiment [3], 98.3% (inactive); in experiment [4], 78.8% (inactive); in experiment [5] it was 98.8% (inactive); in experiment [6], 92.8% (inactive). The growth in [7] is 88.8% (inactive); in experiment [8], 88.5% (inactive); in experiment [9] it was 97% (inactive); in experiment [10] it was 65.6% (inactive).
`CCC/C(=N/NC(N)=O)c1ccco1`: the growth in [1] was 94.8% (inactive); in experiment [2] it was 89.7% (inactive); in [3] it was 93% (inactive); in experiment [4], 90.6% (inactive); in experiment [5] it was 88.3% (inactive); in experiment [6], 94.9% (inactive). Moreover, the growth in [7] is 92.7% (inactive); in [8], 68.1% (inactive); in experiment [9], 97.8% (inactive); in experiment [10], 80.3% (inactive).
`O=C(NC(=O)c1ccc(F)c(Cl)c1)NC1CC1`: the growth in [1] is 107% (inactive); in experiment [2] it was 89.6% (inactive); in [3], 102% (inactive) and 87.9% (inactive); in experiment [4], 96.8% (inactive); in experiment [5] it was 94.3% (inactive) and 96.1% (inactive); in [6], 106% (inactive) and 108% (inactive). Besides, the growth in experiment [7] was 104% (inactive) and 87.1% (inactive); in experiment [8] it was 95.8% (inactive) and 96% (inactive); in experiment [9], 97.2% (inactive) and 101% (inactive); in [10], 94.2% (inactive) and 75.6% (inactive).
For `O=C1C=CC(n2cc(F)c(=O)[nH]c2=O)O1` (stereo unspecified), the growth in experiment [1] was 109% (inactive); in experiment [2], 93.3% (inactive); in [3], 64.4% (inactive); in experiment [4] it was 63.4% (inactive); in experiment [5] it was 75.7% (inactive); in experiment [6], 56.5% (inactive). Further, the growth in experiment [7] is 46.5% (inactive); in [8] it was 79.5% (inactive); in [9], 50.4% (inactive); in experiment [10], 54.4% (inactive).
As to `CC1=CC(=O)C=CC1=Nc1ccc(N(C)C)cc1`, the growth was 44.6% (inactive) in experiment [1]; -44.9% (active) in [2]; 90.6% (inactive) and 46.4% (inactive) in experiment [3]; 65.6% (inactive) and 50.7% (inactive) in experiment [4]; 126% (inactive) and 115% (inactive) in experiment [5]; 96.6% (inactive) and 55.3% (inactive) in experiment [6]. The growth was 87.1% (inactive) and 67.3% (inactive) in [7]; 92.7% (inactive) and 121% (inactive) in experiment [8]; -28.7% (active) in [9]; 50.4% (inactive) and 12% (inactive) in [10].
On to `Cc1nc(Nc2ccc(Cl)cc2)c2cnn(-c3ccccc3)c2n1`, for which the growth was 100% (inactive) in experiment [1]; 91.3% (inactive) in experiment [2]; 102% (inactive) in experiment [3]; 94.6% (inactive) in [4]; 95.4% (inactive) in [5]; 105% (inactive) in experiment [6]. For the same compound, the growth in experiment [7] was 96.3% (inactive); in experiment [8] it was 83.5% (inactive); in [9], 26.1% (inactive); in [10], 106% (inactive).
With `N=C(N)N1CCc2ccccc2C1`, the growth in experiment [1] is 128% (inactive); in experiment [2] it was 66% (inactive) and 97% (inactive); in experiment [3], 90.8% (inactive) and 99.6% (inactive); in experiment [4] it was 82.8% (inactive) and 86.8% (inactive); in experiment [5] it was 106% (inactive) and 110% (inactive); in experiment [6] it was 101% (inactive). Further, the growth was 74.5% (inactive) and 101% (inactive) in experiment [7]; 58.3% (inactive) in experiment [8]; 91.9% (inactive) in experiment [9]; 88.3% (inactive) and 106% (inactive) in experiment [10].
For `CCOC(=O)c1ccc(N2C(=O)C(Cl)(c3ccccc3)C2c2ccco2)cc1` (stereo unspecified), the growth in experiment [1] was 98.7% (inactive); in [2] it was 61.2% (inactive); in experiment [3], 95% (inactive); in [4], 70.8% (inactive); in experiment [5], 106% (inactive); in experiment [6] it was 91.9% (inactive). Moreover, the growth in experiment [7] is 71.7% (inactive); in experiment [8] it was 88.8% (inactive); in [9], 62.3% (inactive); in [10], 59.9% (inactive).
Consider `NNc1ncnc2cccc(Cl)c12`, for which the growth in [1] is 95.3% (inactive); in experiment [2], 90.8% (inactive); in [3], 87.6% (inactive); in experiment [4] it was 89.1% (inactive); in experiment [5], 99.9% (inactive); in experiment [6], 96.4% (inactive). Besides, the growth in experiment [7] was 107% (inactive); in [8] it was 108% (inactive); in experiment [9], 102% (inactive); in experiment [10] it was 108% (inactive).
On to `Oc1cccnc1CN1CCOCC1`, for which the growth in experiment [1] was 97.5% (inactive) and 132% (inactive); in experiment [2], 105% (inactive) and 91.9% (inactive); in [3], 104% (inactive) and 95.6% (inactive); in experiment [4], 78.4% (inactive) and 88.4% (inactive); in [5] it was 110% (inactive) and 109% (inactive); in experiment [6], 106% (inactive) and 97.3% (inactive). The growth in experiment [7] was 105% (inactive) and 89.2% (inactive); in [8] it was 112% (inactive); in experiment [9], 103% (inactive) and 88.7% (inactive); in experiment [10] it was 99.1% (inactive) and 107% (inactive).
For the compound `O=C1c2ccccc2CN1c1ccccc1`, the growth was 70.6% (inactive) in experiment [1]; 113% (inactive) in [2]; 90.5% (inactive) in experiment [3]; 121% (inactive) in experiment [4]; 94.3% (inactive) in [5]; 99% (inactive) in experiment [6]. Also, the growth in experiment [7] is 102% (inactive); in [8] it was 101% (inactive); in [9], 106% (inactive); in experiment [10] it was 85.2% (inactive).
For `O=S(=O)(O)c1ccc2cc(O)ccc2c1`, the growth is 106% (inactive) in experiment [1]; 106% (inactive) in [2]; 105% (inactive) in experiment [3]; 95.1% (inactive) in experiment [4]; 99.7% (inactive) in experiment [5]; 106% (inactive) in experiment [6]. Also, the growth in experiment [7] is 99.5% (inactive); in experiment [8] it was 78.8% (inactive); in experiment [9], 109% (inactive); in experiment [10] it was 103% (inactive).
On to `Cc1cc(NC(=O)NC(=O)c2ccccc2N(C)C)ccc1Oc1ncc(Br)cn1`, for which the growth is 48% (inactive) and 60.5% (inactive) in [1]; 47.7% (inactive) and 42.5% (inactive) in experiment [2]; 51.6% (inactive) and 51.3% (inactive) in [3]; 24.2% (inactive) and 56.1% (inactive) in experiment [4]; 36.5% (inactive) and 63.1% (inactive) in experiment [5]; 25.9% (inactive) and 38.2% (inactive) in [7]. Besides, the growth in [8] was 15.2% (inactive) and 10.6% (inactive); in [9], 4.54% (active) and 17.5% (inactive); in [10] it was 19.5% (inactive) and 26.5% (inactive).
In the case of `NNC(=O)Nc1ccccc1`, the growth in experiment [1] is 106% (inactive); in [2] it was 96.2% (inactive); in experiment [3] it was 101% (inactive); in experiment [4], 90% (inactive); in experiment [5] it was 110% (inactive); in experiment [6], 100% (inactive). Further, the growth in experiment [8] is 85.2% (inactive); in experiment [9] it was 104% (inactive); in experiment [10], 114% (inactive).
Take `CC(C)(C)C1CCC(=NO)CC1` (stereo unspecified): the growth in experiment [1] is 94.5% (inactive); in experiment [2], 102% (inactive); in [3], 103% (inactive); in [4], 71.7% (inactive); in [5], 108% (inactive); in experiment [7] it was 97.2% (inactive). For the same compound, the results for the growth in experiment [8], in [9] and in experiment [10] were 97.4% (inactive), 99.8% (inactive) and 123% (inactive), respectively.
On to `O=C1C(=O)c2ccccc2C(O)=C1CC=C(Cl)Cl`, for which the growth is 89.2% (inactive) and 77.8% (inactive) in experiment [1]; 75.8% (inactive) in experiment [2]; 68.8% (inactive) and 66.9% (inactive) in experiment [3]; 55% (inactive) and 47.8% (inactive) in [4]; 75.8% (inactive) and 69.5% (inactive) in [5]; 52.6% (inactive) and 65% (inactive) in experiment [6]. Further, the growth is 81% (inactive) and 82.9% (inactive) in experiment [8]; 44% (inactive) and 39.3% (inactive) in [9]; 20.5% (inactive) and 23.4% (inactive) in experiment [10].
